Most compounds without a hit are left out; they make up all but 3.4% or so of the library.
KLK7 zymogen act: activators of human kallikrein-7 zymogen; purified proKLK7, EDANS-DABCYL substrate fluorescence; 100% is mature enzyme control, 0% vehicle; activation, % at 7 µM; 370,000 tested, 0.9% active;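 active = activation above the mean of all tested compounds plus 3 SD, computed per campaign excluding outliers beyond control limits, cut at about 13% in these data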
ADAM17 inh: ADAM17 inhibition, QFRET primary screen; 370,000 tested, 0.83% active; P78536; recombinant ADAM17, EDANS/DABCYL FRET peptide cleavage; inhibition, % at 6.95 µM;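 active = inhibition above the mean of compounds lying between control limits plus 3 SD, set per campaign, cut at about 8.5% in these data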;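 note: 0% = DMSO-only wells as the low control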
NRP1-CendR mod: modulators of CendR peptide binding to human neuropilin-1. O14786. FAM-RPARPAR peptide binding to NRP-1, fluorescence polarization. inhibition, % at 25 µM. 360,000 tested, 0.85% active;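 active = inhibition or corrected inhibition above about 18%, plus a signal ratio from 0.5 to 1.5, limit read from the data, passing the limit was not always enough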
sPLA2-III inh: Inhibits HGIII-sPLA2 liposome hydrolysis, primary screen; Q9NZ20; QFRET BODIPY PC-A2 liposome hydrolysis, fluorescence; inhibition, % at 12.2 µM; 370,000 tested, 0.56% active; AID 743126;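 active = inhibition above mean plus 3 SD of compounds lying within the high and low control bounds, cut at about 19% in these data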;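 note: 0% = median of test compound wells and 100% = no enzyme DMSO wells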
ADAM10 inh: inhibitors of human ADAM10; recombinant ADAM10, EDANS/DABCYL FRET peptide cleavage, 3 h; inhibition, % at 7 µM; 370,000 tested, 0.62% active; AID 720582;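 active = inhibition above a per-campaign cutoff equal to the mean of compounds falling between control-based bounds plus 3 SD, cut at about 20% in these data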;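 note: 0% = DMSO wells while the 100% control is not disclosed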
proKLK7 act conf: proKLK7 activation, confirmation; shares compounds with KLK7 zymogen act; purified proKLK7, EDANS-DABCYL substrate fluorescence; scaled: vehicle 0, mature enzyme 100; activation, % at 7 µM; 3,200 tested, 68% active; AID 686949;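 active = activation, as change over the incubation, above the mean of all tested compounds plus 3 SD, cut at about 13% in these data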
EDANS interfere: optically interferes with EDANS-DABCYL signal, flagging KLK7 hits. shares compounds with KLK7 zymogen act. EDANS-DABCYL substrate fluorescence interference, no enzyme, 4 h; solvent 0%, active enzyme control 100%. activation, % at 7 µM. 3,200 tested, 80% active;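 active = activation above the all-compound mean plus 3 SD, ignoring values outside control-based bounds, cut at about 4.8% in these data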;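 note: value is the 4 h activation minus the activation read at time zero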
The depositor's hits bear a star; i = inactive; . = no result shown.

SMILES	KLK7 zymogen act	ADAM17 inh	NRP1-CendR mod	sPLA2-III inh	ADAM10 inh	proKLK7 act conf	EDANS interfere
CC(C)CNc1ccc2c(c1)OC[C@@H](CC(C)C)NS2(=O)=O	1	-3	.	-2	3	.	.
Nc1nc2ncccc2cc1C(=O)NC1CC1	25*	i	.	1	i	28*	27*
CCOc1cc(C(=O)Nc2ccc(S(=O)(=O)N3CCCCC3)cc2)ccc1OCC(=O)N1CCOCC1	20*	-1	-10	-14	1	14*	15*
C=CCOC(=O)C1=C(C)NC(=S)NC1/C=C/c1ccccc1 (stereo unspecified)	1	-3	10	13	-2	.	.
c1ccc2c(-c3cnc4cccnn34)cncc2c1	25*	-199	6	-6	i	20*	21*
COC(=O)[C@]12C[C@H](CC(=O)N3CCN(C(=O)c4ccco4)CC3)C(=O)N(CCc3ccc(OC)c(OC)c3)C1=C[C@H](C1CCCC1)O[C@@H]2C	0	-1	.	4	-4	.	.
Cc1ccccc1-n1ccnc1SCC(=O)O	0	4	16	0	10	.	.
CCN1CCN(c2nc3c(C)cccn3c(=O)c2/C=C(\C#N)C(=O)NCCOC)CC1	30*	-159	5	6	i	20*	21*
CCOC(=O)[C@]12CCCC=C1N(CCCOC)C(=O)[C@@H]2CC(=O)NCc1ccc(C)o1	-1	5	.	2	2	.	.
CCN1CCN(c2ccc(N3CCN(C(=O)c4ccc(Br)o4)CC3)nn2)CC1	19*	-69	9	1	-279	6	4.4*
Cc1oc2c(CN3CCOCC3)c(O)ccc2c(=O)c1-c1ccccc1	73*	-345	9	-6	i	23*	30*
Cc1c(C)c2ccc(O)c(CN3CCN(C)CC3)c2oc1=O	63*	i	16	2	i	70*	65*
Nc1nc2c(ncn2[C@@H]2O[C@H](C(=O)NCCCc3ccccc3)[C@@H](O)[C@H]2O)c(=O)[nH]1	0	-3	.	2	-13	.	.
CC1CCN(c2ccc(C(=O)O)cc2NS(=O)(=O)c2cccc3cccnc23)CC1	0	-4	.	-1	-7	.	.
COC(=O)[C@H]1C[C@]2(C(C=C(C)C)S(=O)(=O)c3ccccc3)c3ccccc3N[C@H]2N1 (stereo partly specified)	.	-5	.	6	2	.	.
CCCCC(=O)N1CCC(NS(=O)(=O)c2ccc3c(c2)CCN3C(C)=O)CC1	0	-1	.	18	-9	.	.
CCc1ccc(-c2cnc3nc[nH]c(=O)c3n2)cc1	15*	-411	-5	-10	i	38*	39*
CCC(C)NC(=O)c1cc2cc3ccc(OC)cc3nc2o1 (stereo unspecified)	40*	i	9	0	i	44*	63*
O=C1/C(=C/c2ccc(O)c(O)c2)Oc2cc(O)ccc21	45*	-2	-94	-16	-18	109*	118*
CC[C@]12c3[nH]c4cc(-c5ccco5)ccc4c3CCN1C(=O)[C@@H](CC(=O)NCc1ccc(OC)c(OC)c1)C[C@@H]2C(=O)N1CCN(C(=O)c2ccco2)CC1	122*	-74	-10	-16	-263	63*	74*
CCCn1c2ccccc2c2nnc(SCC(=O)OCC)nc21	-1	-1	1	-3	5	.	.
Cc1ccc(S(=O)(=O)c2c(N)n(CCCO)c3nc4ccccc4nc23)cc1	14*	i	18	-35	i	-46	-48
COc1ccc2cc(-c3cn(C(=O)N(c4ccccc4)c4ccccc4)nn3)ccc2c1	.	0	.	-7	7	.	.
CCOC(=O)[C@]12CCCC=C1N(CCCOC)C(=O)[C@@H]2CC(=O)NCCCN1CCCC1=O	0	-1	.	4	4	.	.
CCc1c2c3n4c1CCC[C@@H]4C[C@@H]3O[Si](C(C)C)(C(C)C)OC(C)C2=O (stereo partly specified)	.	-12	.	5	-37	.	.
Cc1ccc2nc(N3CCN(CCO)CC3)nc(-c3ccccc3)c2c1	21*	-92	7	-8	-255	6	4.1*
CCCCn1c(SCC(=O)c2ccc(OC)cc2OC)nc2cc(S(N)(=O)=O)ccc21	0	0	-7	-19	15	.	.

Assay outcomes as filed in PubChem BioAssay.
